The nature of assay [1]: P-glycoprotein substrates identified in KB-3-1 adenocarcinoma cell line, qHTS therapeutic library screen (AID 1346986). Note: nearly all actives have a fitted effect of over 60% in size.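 Note: potency is for cytotoxicity meaning loss of cell viability.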 The method in brief:
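Viability by CellTiter-Glo after 72 h compound exposure at 37 degree C, 5% CO2. Cytotoxic call: curve class -1.1 to -2.4, maximum response >50%, AC50 < 10 uM, compared across KB-3-1 and P-gp-overexpressing KB-8-5-11.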

Assay [2] can be described thus: P-glycoprotein substrates identified in KB-8-5-11 adenocarcinoma cell line, qHTS therapeutic library screen (AID 1346987). For activity change, negative = cytotoxicity: series mostly up to about 44 µM; % is set by controls: 0 for no effect and ±100 for the full control effect. Note: nearly all actives have a fitted effect of over 65% in size. The method in brief: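 Human cervical adenocarcinoma KB-8-5-11 cells, selected in colchicine to over-express P-gp and assayed without it, were exposed for 72 h to titrated compounds. An ATP-based luminescent viability signal gave AC50.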
(qHTS replaces the single test concentration by a dilution series.)

The subject of assay [3] is Zika virus NS2B-NS3 protease (unlinked complex). Briefly: Primary screen GU Rhodamine qHTS for Zika virus inhibitors: Unlinked NS2B-NS3 protease assay (AID 1347159). Note: nearly all actives have a fitted effect of over 60% in size. The method in brief: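 Enzyme 25 nM in Tris-HCl pH 8.0 + 0.01% Tween 20; compounds up to 114 microM, 15 min RT dark; + Rhod110 substrate 1.5 microM; read t0 and 15 min; delta fluorescence → % inhibition → 4-parameter Hill fit.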

The subject of assay [4] is Zika virus NS2B-NS3 protease (linked construct). Briefly: Primary screen NINDS Rhodamine qHTS for Zika virus inhibitors (AID 1347160). Note: nearly all actives have a fitted effect of over 55% in size. The method in brief: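 Enzyme (25 nM, linked NS2B-NS3) was preincubated 15 min with compound in 10 mM Tris-HCl pH 8.0, 0.01% Tween 20. Rhodamine110 substrate (1.5 microM) was then added and fluorescence read at start and after 15 min.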

Where “and” joins values, the source holds several entries; their conditions need not be identical. Equal entries are not always repeated. Inconclusive results are not listed. The source holds several records for some structures; these can differ, active in one and inactive in another. Calls of active or inactive are those of the source. Calls come from the whole dose curve; as a rule, active = well fitted curve in the direction sought with a large enough effect; inconclusive = small, poorly fitted or top-dose-only effect, or another doubt; inactive = no such curve, though single readings can be large; an effect the other way counts as inactive or inconclusive.
Potency is the fitted concentration of half-maximal effect.

As to `COC(=O)C1=COC(OC2OC(CO)C(O)C(O)C2O)C2C(C)C(OC(C)=O)C(OC(=O)c3ccccc3)C12` (stereo not given), the Potency entry in assay [1], in assay [2], in assay [3] and in assay [4] was “inactive” each time.

With `CC(C)=C1CC2C(CCC2(C)O)C(C)(O)CC1=O` (stereo not given), the Potency entry in assay [1], in assay [2] and in assay [3] was “inactive” in each case.

With `CC(C)CC(=O)NCCn1cc(C(=O)O)c(=O)cc1C(O)c1ccccc1` (stereo not given), the Potency result in assay [1], in assay [2] and in assay [3] was “inactive” each time.

For the compound `CC1=C(C(=O)OC2OC(COC3OC(CO)C(O)C(O)C3O)C(O)C(O)C2O)C(C)(C)CCC1` (stereo not given), the Potency entry in assay [1], in assay [2], in assay [3] and in assay [4] was “inactive” each time.

With `Cc1noc2c1-c1ccccc1C(c1ccc(Cl)cc1)=N[C@H]2CC(N)=O`, the Potency result in assay [1], in assay [2] and in assay [3] was “inactive” each time.

On to `CC(C)CC(=O)O[C@@H]1O[C@H](CO)[C@@H](O[C@H]2O[C@H](C)[C@@H](N[C@H]3C=C(CO)[C@@H](O[C@H]4O[C@H](CO)[C@@H](O[C@H]5O[C@H](CO)[C@@H](O[C@H]6O[C@H](CO)[C@@H](O)[C@H](O)[C@H]6O)[C@H](O)[C@H]5O)[C@H](O)[C@H]4O)[C@H](O)[C@H]3O)[C@H](O)[C@H]2O)[C@H](O)[C@H]1O`, for which the outcome in assay [1] is “inactive [at 9.29 µM]”. Moreover, the activity change, negative = cytotoxicity in assay [2] is 8.1% [at 9.29 µM] (inactive). The Potency result in assay [3] was “inactive”.

As for `CC(C)C1CCC(C(=O)N[C@@H](Cc2ccccc2)C(=O)O)CC1` (stereo not given in full), the Potency entry in assay [1] and in assay [2] was “inactive” in each case. In addition, in assay [3], the Potency was 31.6 µM (active).

Turning to `CC1(C)CC[C@]2(C(=O)O)CC[C@]3(C)C(=CCC4[C@@]5(C)CC[C@H](O[C@@H]6O[C@H](C(=O)O)[C@@H](O)[C@H](O[C@@H]7O[C@H](CO)[C@H](O)[C@H](O)[C@H]7O)[C@H]6O[C@@H]6O[C@H](CO)[C@@H](O)[C@H](O)[C@H]6O)C(C)(C)C5CC[C@]43C)[C@@H]2C1` (stereo not given in full), the outcome in assay [1] was “inactive [at 5.11 µM]”. For the same compound, in assay [2], the activity change, negative = cytotoxicity was 3.75% [at 5.11 µM] (inactive). For the same compound, the Potency in assay [3] was 5.62 µM (active). The Potency result in assay [4] was “inactive”.

As to `C[C@@]1(C(=O)O)CCC[C@@]2(C)C3=CC[C@H]4C[C@@]3(CC[C@H]12)CC4(O)CO` (stereo not given in full), the Potency entry in assay [1], in assay [2], in assay [3] and in assay [4] was “inactive” in each case.

Turning to `CC12CC(O)C(O)C=C1c1cc(O)cc(O)c1C(=O)O2` (stereo not given), the Potency entry in assay [1], in assay [2], in assay [3] and in assay [4] was “inactive” each time.

As to `CCCC/C=C\CCCCCc1cc(=O)c2ccccc2n1C`, the Potency entry in assay [1], in assay [2], in assay [3] and in assay [4] was “inactive” throughout.

As for `Cc1c(F)cc(C(=O)NC2CC2)cc1-c1ccc(C(=O)NCC(C)(C)C)cn1`, the Potency in assay [1] is 920 nM (active); in assay [2], “inactive and 1.03 µM (active)”. Further, the Potency result in assay [3] and in assay [4] was “inactive” each time.

In the case of `C[C@@H]1O[C@@H](O[C@@H]2\C=C/C=C\C=C/C=C\C[C@H](C)OC(=O)/C=C\[C@H]3O[C@@H]3C[C@H](O)C[C@]3(O)C[C@@H](O)[C@@H](C(=O)O)[C@H](C2)O3)[C@H](O)[C@H](N)[C@@H]1O`, the Potency result in assay [1], in assay [2], in assay [3] and in assay [4] was “inactive” each time.

On to `O=C(/C=C/c1ccc(O)cc1)OC[C@H]1O[C@H](O[C@@]2(CO)O[C@@H](CO)[C@H](O)[C@H]2O)[C@H](O)[C@@H](O)[C@@H]1O`, for which the Potency entry in assay [1], in assay [2], in assay [3] and in assay [4] was “inactive” each time.

In the case of `CC(=O)O[C@H]1C[C@@H](O)C(C)(C)C2C[C@@H](OC(C)=O)[C@]3(C)C(CC[C@@]4(C)[C@H](c5ccoc5)OC(=O)[C@H]5O[C@]543)[C@]21C` (stereo not given in full), the Potency entry in assay [1], in assay [2], in assay [3] and in assay [4] was “inactive” each time.

For `OCC1=C[C@@H](O)[C@@H]2C=CO[C@@H](O[C@@H]3O[C@H](CO)[C@@H](O)[C@H](O)[C@H]3O)[C@H]12`, the Potency result in assay [1], in assay [2], in assay [3] and in assay [4] was “inactive” throughout.

Take `CC(=O)NC(Cc1c[nH]c2ccccc(=O)c12)C(=O)O` (stereo not given): the Potency result in assay [1] and in assay [2] was “inactive” each time. The figures for the Potency in assay [3] and in assay [4] were 22.4 µM (active) and 15.8 µM (active), respectively.

For the compound `CC(C)=CCC/C(C)=C/CO[C@@H]1O[C@H](CO[C@@H]2O[C@@H](CO)[C@H](O)[C@H]2O)[C@@H](O)[C@H](O)[C@H]1O`, the Potency entry in assay [1], in assay [2], in assay [3] and in assay [4] was “inactive” throughout.

`Cc1c(O)cc2c(c1O)COC1(O)CCCOC21` (stereo not given): the Potency entry in assay [1], in assay [2], in assay [3] and in assay [4] was “inactive” in each case.

`CC1CCCCCCCc2cc(O)cc(O)c2C(=O)O1` (stereo not given): the Potency result in assay [1] and in assay [2] was “inactive” each time. In addition, the Potency in assay [3] is 39.8 µM (active); in assay [4], 15.8 µM (active).

As to `C=C1C(OC(C)=O)CCC2(C)CC3(O)OC(=O)C(C)=C3CC12` (stereo not given), the Potency result in assay [1], in assay [2], in assay [3] and in assay [4] was “inactive” in each case.

For the compound `COC(=O)[C@H](Cc1cccc(C(=N)N)c1)[C@@H](C)NC(=O)c1ccc(-c2cc[n+]([O-])cc2)cc1`, the Potency result in assay [1], in assay [2], in assay [3] and in assay [4] was “inactive” in each case.

As for `CC/C=C\[C@H](O)[C@H](O)C1=C(C)C(=O)[C@]2(O1)C(=O)N[C@@](O)(C(=O)c1ccccc1)[C@@H]2O`, the Potency entry in assay [1], in assay [2], in assay [3] and in assay [4] was “inactive” in each case.

In the case of `CC1=CC[C@@]2(C)CC[C@@](O)(C(C)C)[C@@H]2[C@@H](O)C1`, the Potency entry in assay [1], in assay [2], in assay [3] and in assay [4] was “inactive” each time.

For the compound `CC1=COC(OC2OC(CO)C(O)C(O)C2O)C2C(CO)CC(OC(=O)/C=C/c3ccc(O)cc3)C12` (stereo not given), the Potency entry in assay [1], in assay [2], in assay [3] and in assay [4] was “inactive” in each case.

The values are drawn from PubChem BioAssay (NCATS).
